# Laboratory results published in the supplement of paper PMC4022240.
# ± gives the standard deviation.
# T1: HaloTag-ATRX ADD domain (163-292)
# T1 chain: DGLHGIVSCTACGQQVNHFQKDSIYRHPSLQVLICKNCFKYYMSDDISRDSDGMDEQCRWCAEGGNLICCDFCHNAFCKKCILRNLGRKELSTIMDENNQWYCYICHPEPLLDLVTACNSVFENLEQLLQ
# Legend:
# Assay in all cases: peptide microarray binding signal (635 nm), min-max normalized on array (fraction of array maximum); higher = stronger binding
# [1] = target: T1, HaloTag-ATRX ADD domain (163-292)
# How it was run: (§1)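 Two probe formats were used for 1 h at 4°C: biotin-labelled HaloTag reader fusions (10 nM to 1 μM) with streptavidin-Alexa Fluor 647, and rabbit histone antibodies (1:10,000 to 1:2,000) with anti-rabbit Alexa 647. Both were applied to nitrocellulose arrays of histone 13-mer peptide–cellulose conjugates printed in triplicate with a Cy3 tracer and blocked overnight at 4°C. Signal was read at 635 nm and misprints at 532 nm on an Axon GenePix 4000B. Binding signal is expressed as the triplicate-spot mean intensity, min-max scaled for each library.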
# [2] = target: HaloTag-ING2 PHD (mouse Ing2 200-280)
# How it was run: as §1
# [3] = target: anti-H3K4me3 antibody ab8580
# How it was run: as §1
# [4] = target: anti-H3K9me3 antibody ab8898
# How it was run: as §1
# [5] = peptide region: H3 1-13, peptide modifications: H3T3ph, binder concentration: 1:2,000 dilution
# [6] = peptide region: H3 1-13, peptide modifications: H3T3ph, binder concentration: 1:10,000 dilution
# [7] = peptide region: H3 1-13, peptide modifications: H3T3ph H3K9ac, binder concentration: 1:2,000 dilution
# [8] = peptide region: H3 1-13, peptide modifications: H3T3ph H3K9ac, binder concentration: 1:10,000 dilution
# [9] = peptide region: H3 1-13, peptide modifications: H3T3ph H3K9me1, binder concentration: 1:2,000 dilution
# [10] = peptide region: H3 1-13, peptide modifications: H3T3ph H3K9me1, binder concentration: 1:10,000 dilution
# [11] = peptide region: H3 5-17, peptide modifications: H3K9ac H3K14ac, binder concentration: 1:2,000 dilution
# [12] = peptide region: H3 5-17, peptide modifications: H3K9ac H3K14ac, binder concentration: 1:10,000 dilution
# [13] = peptide region: H3 1-13, peptide modifications: H3T3ph H3K9me2, binder concentration: 1:2,000 dilution
# [14] = peptide region: H3 1-13, peptide modifications: H3T3ph H3K9me2, binder concentration: 1:10,000 dilution
# [15] = peptide region: H3 5-17, peptide modifications: H3K9ac H3K14me2, binder concentration: 1:2,000 dilution
# [16] = peptide region: H3 5-17, peptide modifications: H3K9ac H3K14me2, binder concentration: 1:10,000 dilution
# [17] = peptide region: H3 5-17, binder concentration: 1:2,000 dilution
# [18] = peptide region: H3 5-17, binder concentration: 1:10,000 dilution
# [19] = peptide region: H3 1-13, peptide modifications: H3T6ph H3R8me2s, binder concentration: 1:2,000 dilution
# [20] = peptide region: H3 1-13, peptide modifications: H3T6ph H3R8me2s, binder concentration: 1:10,000 dilution
# [21] = peptide region: H3 1-13, peptide modifications: H3T3ph H3K9me3, binder concentration: 1:2,000 dilution
# [22] = peptide region: H3 1-13, peptide modifications: H3T3ph H3K9me3, binder concentration: 1:10,000 dilution
# [23] = peptide region: H3 1-13, peptide modifications: H3T3ph H3K4me2, binder concentration: 1:2,000 dilution
# [24] = peptide region: H3 1-13, peptide modifications: H3T3ph H3K4me2, binder concentration: 1:10,000 dilution
binder,measurement,setting,value
ARTKQTARKSTGG [H3 1-13 A R Tph K Q T A R K S T G G],peptide microarray binding signal,"[1]; peptide region: H3 1-13, peptide modifications: H3T3ph, binder concentration: 50 nM",0.01044 ± 0.0001
same,peptide microarray binding signal,"[1]; peptide region: H3 1-13, peptide modifications: H3T3ph, binder concentration: 500 nM",0.0136 ± 0.0015
same,peptide microarray binding signal,"[2]; peptide region: H3 1-13, peptide modifications: H3T3ph, binder concentration: 10 nM",0.0146 ± 0.00026
same,peptide microarray binding signal,"[2]; peptide region: H3 1-13, peptide modifications: H3T3ph, binder concentration: 100 nM",0.0137 ± 0.0036
same,peptide microarray binding signal,[3]; [5],0.00119 ± 5e-05
same,peptide microarray binding signal,[3]; [6],0.002568 ± 2.3e-05
same,peptide microarray binding signal,[4]; [5],0.00137 ± 6.5e-05
same,peptide microarray binding signal,[4]; [6],0.002998 ± 2.6e-05
ARTKQTARKSTGG [H3 1-13 A R Tph K Q T A R Kac S T G G],peptide microarray binding signal,"[1]; peptide region: H3 1-13, peptide modifications: H3T3ph H3K9ac, binder concentration: 50 nM",0.00881 ± 0.00025
same,peptide microarray binding signal,"[1]; peptide region: H3 1-13, peptide modifications: H3T3ph H3K9ac, binder concentration: 500 nM",0.0147 ± 0.00088
same,peptide microarray binding signal,"[2]; peptide region: H3 1-13, peptide modifications: H3T3ph H3K9ac, binder concentration: 10 nM",0.0255 ± 0.0014
same,peptide microarray binding signal,"[2]; peptide region: H3 1-13, peptide modifications: H3T3ph H3K9ac, binder concentration: 100 nM",0.04 ± 0.0064
same,peptide microarray binding signal,[3]; [7],0.0124 ± 0.0018
same,peptide microarray binding signal,[3]; [8],0.00867 ± 0.00052
same,peptide microarray binding signal,[4]; [7],0.00523 ± 0.00022
same,peptide microarray binding signal,[4]; [8],0.00363 ± 0.00025
ARTKQTARKSTGG [H3 1-13 A R Tph K Q T A R Kme S T G G],peptide microarray binding signal,"[1]; peptide region: H3 1-13, peptide modifications: H3T3ph H3K9me1, binder concentration: 50 nM",0.00815 ± 8.5e-05
same,peptide microarray binding signal,"[1]; peptide region: H3 1-13, peptide modifications: H3T3ph H3K9me1, binder concentration: 500 nM",0.0174 ± 0.0014
same,peptide microarray binding signal,"[2]; peptide region: H3 1-13, peptide modifications: H3T3ph H3K9me1, binder concentration: 10 nM",0.0307 ± 0.0023
same,peptide microarray binding signal,"[2]; peptide region: H3 1-13, peptide modifications: H3T3ph H3K9me1, binder concentration: 100 nM",0.0507 ± 0.004
same,peptide microarray binding signal,[3]; [9],0.00859 ± 0.0018
same,peptide microarray binding signal,[3]; [10],0.0167 ± 0.0032
same,peptide microarray binding signal,[4]; [9],0.00692 ± 0.00099
same,peptide microarray binding signal,[4]; [10],0.0053 ± 0.00068
QTARKSTGGKAPR [H3 5-17 Q T A R Kac S T G G Kac A P R],peptide microarray binding signal,"[1]; peptide region: H3 5-17, peptide modifications: H3K9ac H3K14ac, binder concentration: 50 nM",0.0318 ± 0.0049
same,peptide microarray binding signal,"[1]; peptide region: H3 5-17, peptide modifications: H3K9ac H3K14ac, binder concentration: 500 nM",0.0984 ± 0.027
same,peptide microarray binding signal,"[2]; peptide region: H3 5-17, peptide modifications: H3K9ac H3K14ac, binder concentration: 10 nM",0.0862 ± 0.034
same,peptide microarray binding signal,"[2]; peptide region: H3 5-17, peptide modifications: H3K9ac H3K14ac, binder concentration: 100 nM",0.048 ± 0.023
same,peptide microarray binding signal,[3]; [11],0.0141 ± 0.0045
same,peptide microarray binding signal,[3]; [12],0.0234 ± 0.0064
same,peptide microarray binding signal,[4]; [11],0.03 ± 0.0085
same,peptide microarray binding signal,[4]; [12],0.0332 ± 0.014
ARTKQTARKSTGG [H3 1-13 A R Tph K Q T A R Kme2 S T G G],peptide microarray binding signal,"[1]; peptide region: H3 1-13, peptide modifications: H3T3ph H3K9me2, binder concentration: 50 nM",0.0107 ± 0.00063
same,peptide microarray binding signal,"[1]; peptide region: H3 1-13, peptide modifications: H3T3ph H3K9me2, binder concentration: 500 nM",0.0409 ± 0.02
same,peptide microarray binding signal,"[2]; peptide region: H3 1-13, peptide modifications: H3T3ph H3K9me2, binder concentration: 10 nM",0.0306 ± 0.0047
same,peptide microarray binding signal,"[2]; peptide region: H3 1-13, peptide modifications: H3T3ph H3K9me2, binder concentration: 100 nM",0.0365 ± 0.018
same,peptide microarray binding signal,[3]; [13],0.0117 ± 0.0018
same,peptide microarray binding signal,[3]; [14],0.0191 ± 0.0097
same,peptide microarray binding signal,[4]; [13],0.0295 ± 0.0016
same,peptide microarray binding signal,[4]; [14],0.013 ± 0.0018
QTARKSTGGKAPR [H3 5-17 Q T A R Kac S T G G Kme2 A P R],peptide microarray binding signal,"[1]; peptide region: H3 5-17, peptide modifications: H3K9ac H3K14me2, binder concentration: 50 nM",0.00746 ± 0.00033
same,peptide microarray binding signal,"[1]; peptide region: H3 5-17, peptide modifications: H3K9ac H3K14me2, binder concentration: 500 nM",0.0201 ± 0.0018
same,peptide microarray binding signal,"[2]; peptide region: H3 5-17, peptide modifications: H3K9ac H3K14me2, binder concentration: 10 nM",0.0147 ± 0.0015
same,peptide microarray binding signal,"[2]; peptide region: H3 5-17, peptide modifications: H3K9ac H3K14me2, binder concentration: 100 nM",0.0485 ± 0.015
same,peptide microarray binding signal,[3]; [15],0.0108 ± 0.00077
same,peptide microarray binding signal,[3]; [16],0.00468 ± 0.00039
same,peptide microarray binding signal,[4]; [15],0.0189 ± 0.00074
same,peptide microarray binding signal,[4]; [16],0.406 ± 0.064
QTARKSTGGKAPR [H3 5-17 Q T A R K S T G G K A P R],peptide microarray binding signal,"[1]; peptide region: H3 5-17, binder concentration: 50 nM",0.00796 ± 0.00026
same,peptide microarray binding signal,"[1]; peptide region: H3 5-17, binder concentration: 500 nM",0.00462 ± 0.00035
same,peptide microarray binding signal,"[2]; peptide region: H3 5-17, binder concentration: 10 nM",0.00376 ± 7.2e-05
same,peptide microarray binding signal,"[2]; peptide region: H3 5-17, binder concentration: 100 nM",0.00489 ± 0.00045
same,peptide microarray binding signal,[3]; [17],0.000982 ± 8.5e-05
same,peptide microarray binding signal,[3]; [18],0.00143 ± 0.00013
same,peptide microarray binding signal,[4]; [17],0.00242 ± 0.0011
same,peptide microarray binding signal,[4]; [18],0.00265 ± 0.00021
ARTKQTARKSTGG [H3 1-13 A R T K Q Tph A Rme2s K S T G G],peptide microarray binding signal,"[1]; peptide region: H3 1-13, peptide modifications: H3T6ph H3R8me2s, binder concentration: 50 nM",0.0201 ± 0.0019
same,peptide microarray binding signal,"[1]; peptide region: H3 1-13, peptide modifications: H3T6ph H3R8me2s, binder concentration: 500 nM",0.0152 ± 0.0026
same,peptide microarray binding signal,"[2]; peptide region: H3 1-13, peptide modifications: H3T6ph H3R8me2s, binder concentration: 10 nM",0.0119 ± 0.00043
same,peptide microarray binding signal,"[2]; peptide region: H3 1-13, peptide modifications: H3T6ph H3R8me2s, binder concentration: 100 nM",0.0145 ± 0.00066
same,peptide microarray binding signal,[3]; [19],0.00287 ± 9.2e-05
same,peptide microarray binding signal,[3]; [20],0.000571
same,peptide microarray binding signal,[4]; [19],0.0029 ± 6.7e-05
same,peptide microarray binding signal,[4]; [20],0.00646 ± 0.0018
ARTKQTARKSTGG [H3 1-13 A R Tph K Q T A R Kme3 S T G G],peptide microarray binding signal,"[1]; peptide region: H3 1-13, peptide modifications: H3T3ph H3K9me3, binder concentration: 50 nM",0.0613 ± 0.011
same,peptide microarray binding signal,"[1]; peptide region: H3 1-13, peptide modifications: H3T3ph H3K9me3, binder concentration: 500 nM",0.122 ± 0.03
same,peptide microarray binding signal,"[2]; peptide region: H3 1-13, peptide modifications: H3T3ph H3K9me3, binder concentration: 10 nM",0.0186 ± 0.0018
same,peptide microarray binding signal,"[2]; peptide region: H3 1-13, peptide modifications: H3T3ph H3K9me3, binder concentration: 100 nM",0.0397 ± 0.0029
same,peptide microarray binding signal,[3]; [21],0.122 ± 0.066
same,peptide microarray binding signal,[3]; [22],0.0819 ± 0.021
same,peptide microarray binding signal,[4]; [21],0.459 ± 0.036
same,peptide microarray binding signal,[4]; [22],0.387 ± 0.046
ARTKQTARKSTGG [H3 1-13 A R Tph Kme2 Q T A R K S T G G],peptide microarray binding signal,"[1]; peptide region: H3 1-13, peptide modifications: H3T3ph H3K4me2, binder concentration: 50 nM",0.00555 ± 0.0001
same,peptide microarray binding signal,"[1]; peptide region: H3 1-13, peptide modifications: H3T3ph H3K4me2, binder concentration: 500 nM",0.00891 ± 0.00073
same,peptide microarray binding signal,"[2]; peptide region: H3 1-13, peptide modifications: H3T3ph H3K4me2, binder concentration: 10 nM",0.0132 ± 0.0013
same,peptide microarray binding signal,"[2]; peptide region: H3 1-13, peptide modifications: H3T3ph H3K4me2, binder concentration: 100 nM",0.0916 ± 0.0043
same,peptide microarray binding signal,[3]; [23],0.0195 ± 0.0045
same,peptide microarray binding signal,[3]; [24],0.024 ± 0.0033
same,peptide microarray binding signal,[4]; [23],0.0022 ± 0.00054
same,peptide microarray binding signal,[4]; [24],0.00185 ± 8e-05
